# From PubChem
# Sampled rows, rich in hits. Any-hit rate of the full collection: about 18%.
# HepG2 viability: kills HepG2 cells in TGF-b inhibitor counter-screen; Potency, µM (highest dose often 46.1 µM), inactives show top-dose activity change, negative = cytotoxicity, hits mostly cytotoxic; hit rate 0.76% among 410,000; AID 588856; HepG2 CAGA-GFP viability, ATP luminescence, 18 h; also: potency is read from the fitted curve at half-maximal effect
#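 HepG2 CAGA-GFP cells (1000/well, DMEM with 1% FBS) received compound, then TGF-beta at 500 pg/mL final, and were incubated 18 hours at 37 degrees C. Viability was read by CellTiter-Glo luminescence. Media-only wells were set as complete cell-killing and DMSO as no toxicity.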
# DT40 TDP1 CPT: DT40-hTDP1 cell growth loss with CPT | chicken DT40 Tdp1-/-;hTDP1 cells + 20 nM CPT, ATP luminescence, 48 h | Potency, µM (top dose mostly 46.2 µM), inactives show top-dose activity change, negative = growth inhibition, most hits filed as inhibitors | hit rate 12% among 420,000; also: potency is read from the fitted curve at half-maximal effect; % is scaled to controls: 0 for no effect and ±100 for the full control effect; nearly all actives have a fitted effect of over 55% in size
#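 Cell growth measured by CellTiter-Glo luminescence after a minimum 48 h, 37 C compound exposure with 20 nM CPT in Tdp1-knockout DT40 cells stably expressing hTDP1, seeded 400/well; qHTS titration format.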
# TGFb inhibitor: TGF-b pathway inhibition; HepG2 CAGA-GFP TGF-b/SMAD3 reporter, GFP fluorescence, 18 h; TGF-beta stimulated, 500 pg/mL final; Potency, µM (titrated, usually from 46.1 µM), inactives show at the top dose activity, negative = inhibition, hits mostly inhibitors; hit rate 1.2% among 410,000; AID 588855; also: potency is read from the fitted curve at half-maximal effect; % is scaled to controls: 0 for no effect and ±100 for the full control effect; nearly all actives have a fitted effect of over 65% in size
#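 GFP signal (ex488/em500-530) from TGF-beta-stimulated HEPG2 CAGA-GFP cells, 500 pg/mL final, 18 h at 37 degrees C in DMEM plus 1% FBS, normalized to unstimulated and DMSO-stimulated controls.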
# DT40 TDP1 no CPT: qHTS for Inhibitors of human tyrosyl-DNA phosphodiesterase 1 (TDP1): qHTS in cells in absence of CPT; AID 686978, 2013; Potency, µM (top dose mostly 46.2 µM), for inactives: at the top dose activity change, negative = growth inhibition, usual class: inhibitors; DT40 Tdp1-/- hTDP1 cells, no CPT, ATP luminescence, 48 h; hit rate 15% among 420,000; also: potency is read from the fitted curve at half-maximal effect; % is scaled to controls: 0 for no effect and ±100 for the full control effect; nearly all actives have a fitted effect of over 55% in size
#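 Chicken DT40 Tdp1-/- cells complemented with human TDP1, screened without camptothecin (DMSO vehicle only), 400 cells/well. Compounds pin-transferred, cells incubated at 37 °C for at least 48 hr. Growth read as ATP-dependent luminescence (CellTiter-Glo, 30 min at RT).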
# IL-1B inflam inh: inflammasome signaling inhibition, IL-1 beta readout; activity change, % at 57.5 µM; AID 743279; hit rate 4.7% among 360,000; THP-1 LPS/ATP IL-1B secretion, AlphaLISA, 16 h; hits give low values; in the data active = activity change below about -50%; inconclusive = mostly about -30% to -49%; also: % is scaled to controls: 0 for no effect and ±100 for the full control effect
#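 THP-1 cells pretreated 1 hr with compounds (up to 57.5 uM final), then stimulated with LPS (250 ng/mL final) plus ATP (1.25 mM final); secreted IL-1B measured by AlphaLISA after 16 hr, decreased signal indicating inhibition.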
# TDP1 block: blocks human tyrosyl-DNA phosphodiesterase 1 | Q9NUW8 | recombinant TDP1, AlphaScreen DNA substrate cleavage | Potency, µM (doses to about 130 µM), for inactives: top-dose activity change, negative = inhibition, hits mostly inhibitors | hit rate 0.28% among 350,000; also: potency is read from the fitted curve at half-maximal effect; % is scaled to controls: 0 for no effect and ±100 for the full control effect; nearly all actives have a fitted effect of over 40% in size
# Target sequence (Q9NUW8 whole entry, looked up): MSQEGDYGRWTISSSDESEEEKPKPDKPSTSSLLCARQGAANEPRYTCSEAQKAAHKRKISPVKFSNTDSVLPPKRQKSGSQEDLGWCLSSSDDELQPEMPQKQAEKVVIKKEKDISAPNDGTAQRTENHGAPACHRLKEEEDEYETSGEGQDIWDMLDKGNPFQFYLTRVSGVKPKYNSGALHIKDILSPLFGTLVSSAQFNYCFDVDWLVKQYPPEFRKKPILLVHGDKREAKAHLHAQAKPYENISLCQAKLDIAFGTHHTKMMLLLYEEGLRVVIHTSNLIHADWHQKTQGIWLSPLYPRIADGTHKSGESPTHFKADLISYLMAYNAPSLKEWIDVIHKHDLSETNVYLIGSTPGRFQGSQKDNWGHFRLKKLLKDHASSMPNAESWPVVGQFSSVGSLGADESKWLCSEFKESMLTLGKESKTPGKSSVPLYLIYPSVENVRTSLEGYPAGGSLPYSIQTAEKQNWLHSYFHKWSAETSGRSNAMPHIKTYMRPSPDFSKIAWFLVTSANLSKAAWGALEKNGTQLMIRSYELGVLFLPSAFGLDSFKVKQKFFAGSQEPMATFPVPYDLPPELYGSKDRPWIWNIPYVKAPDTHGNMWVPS
#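 Compounds were preincubated with Tdp1 (1 nM final) for 15 min at room temperature before substrate (15 nM final) started a 5 min reaction; beads (10 ug/ml final) were then added for 10 min before AlphaScreen detection.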
# Active calls of the source: *; i = inactive; ? = inconclusive; nt = no result given; ! = not confirmed by another sample; [ ] = another dose, or the depositor's remark. Unless noted, calls follow the shape of the dose curve; as a rule, active = well fitted curve in the direction sought with a large enough effect; inconclusive = small, poorly fitted or top-dose-only effect, or another doubt; inactive = no such curve, though single readings can be large; an effect the other way counts as inactive or inconclusive.
SMILES,HepG2 viability,DT40 TDP1 CPT,TGFb inhibitor,DT40 TDP1 no CPT,IL-1B inflam inh,TDP1 block
O=C(NCCO)c1ccc(-c2ccc3nncn3c2)cc1,0.3%,-1.4%,-11.3%,-2.4%,16.0,nt
Cc1ccc2c(c1)C(=O)C1(O)CCN(c3ccccc3)C1=N2 (configuration not stated),nt,8.91µM*,nt,6.31µM*,nt,4.9%
CC1Cc2ccccc2N1C(=O)CSc1nnc(-c2ccccc2Cl)o1 (configuration not stated),-9.1%,25.9µM*,-12.9%,?,nt,-6.8%
Cc1cccc(Cn2cnc3c(sc4nc(C)cc(C)c43)c2=O)c1,11.1%,-4.9%,4.0%,-22.0%,3.6,-4.3%
OCC1(Cc2ccc(Cl)cc2)CCN(Cc2ccc(Oc3ncccn3)cc2)CC1,-25.3%,-24.7%,-1.8%,-19.0%,-89.9*,1.2%
O=C1c2ccccc2C(Nc2ccc(F)c(Cl)c2)N1c1ccccn1 (configuration not stated),-4.0%,16.4µM*,-7.9%,?,-12.9,-2.0%
COc1ccc(CNC(=O)C(C)n2c(=O)cc(C)c3c(C)nn(-c4ccccc4)c32)cc1 (configuration not stated),3.4%,-26.3%,6.2%,-19.3%,nt,8.4%
O=C(Oc1cccc2cccnc12)c1ccc(Br)o1,0.2%,-10.0%,5.6%,-18.3%,13.2,6.1%
CCCc1cc(=O)oc2cc(C)cc(OCC(=O)N[C@@H](CSCc3ccccc3)C(=O)O)c12,3.2%,-10.0%,7.8%,-1.7%,13.1,nt
COC(=O)CSc1nc2sc3c(c2c(=O)n1-c1ccccc1)CCN(C)C3,-12.3%,-21.2%,0.1%,?,18.4,4.2%
COc1cccc(C2NC(=O)NC(C)=C2C(=O)Nc2ccc(C)cc2)c1OC (configuration not stated),26.1%,4.1%,-3.4%,11.2%,9.8,0.0%
CC(=O)Nc1ccc(S(=O)(=O)NCc2nc(-c3ccccc3Cl)no2)cc1,-16.4%,-5.5%,0.0%,-3.1%,11.3,8.6%
O=C(NCC(c1ccc(F)cc1)N1CCOCC1)c1nn(-c2ccccc2)c(=O)c2ccccc12 (configuration not stated),-48.2%,?,-1.7%,20.6µM*,27.0,0.0%
O=C(CCC1N=C2c3ccccc3N=C(SCc3cccc(Cl)c3)N2C1=O)NCc1cccs1 (configuration not stated),-10.0%,11.6µM*,16.6%,20.6µM*,nt,-2.5%
Cc1oc(-c2ccccc2NS(C)(=O)=O)nc1CN(C)Cc1ccc(Cl)cc1,nt,-5.4%[9.04 µM],nt,20.6µM*,nt,nt
C[C@@H](CN(C)C[C@H]1C(=O)O[C@@H]2C[C@@]3(C)CCC[C@]4(CO4)C3CC21)[C@H](O)c1ccccc1 (some centres not stated),nt,13.8%[9.04 µM],nt,2.1%[9.04 µM],nt,6.2%
CCc1ccc(-c2cc3c(=O)n(CC(=O)N4CCCC4)nc(C)n3n2)cc1,0.9%,-10.8%,0.7%,19.5%,54.3,0.1%
COc1cnc(-c2ccccn2)nc1Oc1ccc(Cl)cc1,-40.3%,1.64µM*,13.2%,1.46µM*,-24.9,10.5%
C=CCNC(=S)N1CCC2CC1c1c(Cl)cccc12 (configuration not stated),-1.4%,?,20.3%,25.9µM*,15.8,nt
C/C(=N\Nc1ccc(Cl)c(C(=O)O)c1)c1ccccn1,-2.0%,1.6%,11.6%,22.5%,40.9,9.6%
COc1cc2c(NC3CCN(C)CC3)nc(N3CCCN(C)CC3)nc2cc1OCC1CCCNC1 (configuration not stated),-23.2%,-15.8%,-2.7%,-0.1%,nt,nt
COc1ccc(C2C(C#N)=C(N)OC3=C2C(=O)CC(C)(C)C3)cc1 (configuration not stated),-11.7%,3.8%,5.9%,-0.3%,-1.3,3.7%
CCOc1ccccc1NC(=O)COC(=O)c1cc(C(=O)OC)cc([N+](=O)[O-])c1,-3.1%,3.1%,-14.4%,-12.3%,0.3,0.0%
Cc1cccc(CNC(=O)Cn2nc(C)c3nn(-c4ccc(Cl)cc4)c(C)c3c2=O)c1,3.5%,20.6µM*,-7.8%,18.4µM*,nt,5.4%
O=S(=O)(Nc1ccc(N2CCCCC2)cc1)c1ccccc1,-3.9%,?,-1.4%,?,-2.3,2.3%
SMILES,HepG2 viability,DT40 TDP1 CPT,TGFb inhibitor,DT40 TDP1 no CPT,IL-1B inflam inh,TDP1 block
CCCCCc1nnc(NC(=O)Cc2cccs2)s1,1.3%,-19.9%,-0.7%,-24.1%,14.8,35.5µM*
O=C(C[C@H]1C/C=C\CC[C@H](Cc2ccc(F)cc2)C(=O)O[C@@H](c2ccccc2)CNC1=O)N[C@H](CO)Cc1ccccc1,-65.7%,?,?,?,-15.1,-2.7%
COc1ccccc1N1CCN(C(=O)CCCCn2c(=O)[nH]c3ccsc3c2=O)CC1,-1.1%,?,-7.2%,16.4µM*,-0.1,2.5%
COc1cc(NC(=O)Cn2nnc(-c3ccc(C(F)(F)F)cc3)n2)c(C(=O)O)cc1OC,6.8%,-12.5%,19.5%,-14.5%,nt,7.0%
O=C(Nc1ccc(N2CCN(C(=O)c3ccc(Cl)cc3)CC2)cc1)c1cccnc1,27.6%,?,12.9%,?,?,9.1%
CC(Cc1ccccc1)N1CCCC1=O (configuration not stated),4.3%,-26.3%,0.0%,-13.3%,14.0,nt
CCN(CC(=O)Nc1c(F)cccc1F)C(=O)CSc1nnc(-c2ccco2)n1CC,11.2%,-9.1%,16.6%,-7.5%,i,0.7%
CCSc1nc2ccccc2n1CC(=O)OC,-27.5%,0.1%,-13.9%,3.3%,12.8,8.8%
C(=Nc1cccnc1)c1ccnc2ccccc12,-1.5%,2µM*,-6.2%,1.78µM*,nt,nt
COC(=O)C1CCN(C(=O)COC(=O)c2cc(-c3ccccc3)nc3ccc(OC)cc23)CC1,0.5%,?,-14.7%,?,-26.2,28.2µM*
Cc1ccc(N(Cc2ccccc2)C(=O)c2cccc(F)c2)cc1,0.0%,?,-8.7%,?,-61.2*,4.3%
NS(=O)(=O)c1ccc(NC(=O)NC2CC(=O)N(c3ccc4c(c3)OCCO4)C2)cc1 (configuration not stated),4.9%,4.9%,1.1%,10.9%,6.8,1.8%
Cc1cccc(OCC(=O)NCC(=O)N/N=C/c2ccc(O)cc2O)c1,21.2%,16.4µM*,?,5.8µM*,187.6,0.6%
CCOC(=O)c1[nH]cnc1C(=O)Nc1cccc(Cl)c1,2.4%,2.6%,-0.2%,-10.1%,6.7,5.4%
CCOC(=O)C1CCC(CN(Cc2ccc(OC)cc2)S(=O)(=O)c2ccc(C)cc2)CC1 (configuration not stated),-16.9%,20.6µM*,-30.9%,13µM*,nt,10.4%
CCCCNC1C(CC)C(CCC)C(C#N)(C#N)C1(C#N)C#N (configuration not stated),-54.2%,13µM*,10µM*,8.2µM*,-118.4*,5.6%
